From the supplement of paper PMC6555819 come the findings set out here.

What all share (assay): PBM binding z-score (relative to random genomic background probes); higher = stronger binding; sequences stand for … in GC…GCGATTGACAGCGTAGAATGAAGG
Assay [1] relates to FXR:RXRa (NR concentration 270 nM, RXRa partner concentration 90 nM). Put shortly:
(§1)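 Custom Agilent 4×180K protein-binding microarrays carried double-stranded probes, each with a 34-nt variable region. These regions held direct-repeat seeds, single-nucleotide variants, half-site ablations and random human genomic background sequences. Ligand-free nuclear receptor dimers were incubated on the arrays for 1 h, antibodies against each partner (one per run) detected binding, and scanned fluorescence was regression-normalized. Binding z-scores take the random background probes as reference.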

Assay [2] relates to LXRa:RXRa (NR concentration 270 nM, RXRa partner concentration 90 nM). Put shortly:
as §1

The subject of assay [3] is LXRa homodimer (NR concentration 270 nM). Put shortly:
as §1

The test system of assay [4] is LXRb:RXRa (NR concentration 270 nM, RXRa partner concentration 90 nM). Put shortly: as §1
The subject of assay [5] is LXRb homodimer (NR concentration 270 nM). Put shortly:
as §1

Assay [6] deals with PPARa:RXRa (NR concentration 270 nM, RXRa partner concentration 90 nM). Put shortly: as §1
Assay [7] relates to PPARg:RXRa (NR concentration 180 nM, RXRa partner concentration 90 nM). A digest of the protocol: as §1
Assay [8] relates to PPARg:RXRa 270nM:90nM, anti-RXR (NR concentration 270 nM, RXRa partner concentration 90 nM). Put shortly: as §1
For assay [9], the system named is PPARg:RXRa 30nM:10nM, anti-RXR (NR concentration 30 nM, RXRa partner concentration 10 nM). A digest of the protocol: as §1
In assay [10] the test system is PPARg:RXRa 90nM:30nM, anti-RXR (NR concentration 90 nM, RXRa partner concentration 30 nM). Put shortly:
as §1

For assay [11], the system named is PPARg:RXRa DBDmut IVT, anti-RXR (DBD mutation: RXRa K156A/R161A, NR concentration 270 nM, RXRa partner concentration 90 nM). A digest of the protocol: as §1
The test system of assay [12] is PPARg:RXRa IVT, anti-PPARg (NR concentration 270 nM, RXRa partner concentration 90 nM). Put shortly:
as §1

Assay [13] deals with PPARg DBDmut:RXRa IVT, anti-PPARg (DBD mutation: PPARg1 K132A/R137A, NR concentration 270 nM, RXRa partner concentration 90 nM). A digest of the protocol:
as §1

Assay [14] has as its system PPARg DBDmut IVT, anti-PPARg (DBD mutation: PPARg1 K132A/R137A, NR concentration 270 nM). A digest of the protocol: as §1
Assay [15] concerns PPARg homodimer (NR concentration 180 nM). Put shortly: as §1
The test system of assay [16] is PXR:RXRa (NR concentration 270 nM, RXRa partner concentration 90 nM). Put shortly:
as §1

Assay [17] deals with PXR homodimer (NR concentration 270 nM). Put shortly:
as §1

Assay [18] concerns RARa:RXR (NR concentration 270 nM, RXRa partner concentration 90 nM). A digest of the protocol:
as §1

In assay [19] the test system is RARa homodimer (NR concentration 270 nM). Put shortly: as §1
Assay [20] relates to RARb:RXRa (NR concentration 270 nM, RXRa partner concentration 90 nM). A digest of the protocol:
as §1

On to CGTCCAAGGTCAATGGTCAGTGAAGAGATGACGG, for which the PBM binding z-score in [1] came to 6.47; in assay [2], 4.43; in assay [3], 0.613; in [4] it was 3.19; in assay [5], 0.452; in assay [6], 4.93. In addition, the PBM binding z-score in assay [7] worked out at 4.14; in assay [8], 4.38; in assay [9], 1.83; in assay [10], 3.55; in [11], 3.08; in [12], 3.44. Further, the PBM binding z-score in assay [13] was 1.01; in assay [14], -0.0239; in assay [15], 2.84; in [16], 3.33; in assay [17] it was 1.16; in [18], 3.98. For the same sequence, the values for the PBM binding z-score in assay [19] and in [20] were 0.654 and 5.08, respectively.

On to CCTCGGAGGACGGAAGGTCAGAGCTGTCCGCTTT, for which the PBM binding z-score in assay [1] is 1.07; in assay [2], 1.43; in assay [3] it was -0.129; in [4], 0.901; in [5], -1.26; in assay [6], 1.57. In addition, the PBM binding z-score in [7] is -0.636; in assay [8], 0.361; in assay [9], -0.964; in [10] it was -0.314; in assay [11], -0.591; in [12], -0.453. Moreover, the PBM binding z-score in [13] was -1.93; in assay [14], -2.58; in assay [15], 1.18; in [16], 1.33; in [17], 0.186; in assay [18], 1.76. The values for the PBM binding z-score in assay [19] and in [20] were -0.121 and 2.6, respectively.

Turning to ATCGAAAGGTCGACGAGATGAGTATACACCGTTT, the PBM binding z-score in [1] was found to be 3.66; in assay [2], 2.9; in [3], 0.0102; in [4], 2.41; in assay [5], 0.483; in assay [6], 4.04. Also, the PBM binding z-score in assay [7] was determined as 2.7; in [8], 2.66; in assay [9], 1.14; in [10], 1.85; in [11] it was 0.534; in assay [12], 1.36. The PBM binding z-score in assay [13] came to 1.43; in assay [14], 1.08; in [15] it was 1.2; in [16] it was 2.24; in assay [17], 0.2; in assay [18], 2.77. The PBM binding z-score came to 0.514 in assay [19] and 3.79 in [20].

For the sequence CGACCAAGGTGAACAAGGTCGTTGATTACTATTC, the PBM binding z-score in [1] is 1.09; in assay [2], 1.16; in [3], -0.248; in assay [4] it was 1.83; in assay [5], -0.531; in assay [6], 2.54. The PBM binding z-score in assay [7] is 1.27; in assay [8] it was 1.29; in assay [9], -0.0265; in [10], 0.643; in assay [11], 1.95; in [12], 2.6. Further, the PBM binding z-score in assay [13] was -0.104; in [14] it was -0.33; in assay [15], 0.615; in assay [16] it was 2.45; in assay [17], 1.03; in assay [18] it was 1.99. The results for the PBM binding z-score in [19] and in assay [20] were 0.125 and 2.22, respectively.

As for TGAATGAGGTTAAACATCAGGGAACGTGGCGTCG, the PBM binding z-score in [1] was 3.51; in assay [2], 2.57; in assay [3] it was -0.0319; in [4], 1.69; in assay [5], -0.0141; in assay [6], 3.88. For the same sequence, the PBM binding z-score was determined as 2.33 in [7]; 2.74 in [8]; 1.06 in assay [9]; 1.93 in [10]; 2.85 in assay [11]; 2.57 in [12]. In addition, the PBM binding z-score was 1.51 in assay [13]; 0.325 in [14]; 0.272 in assay [15]; 1.7 in assay [16]; -0.296 in assay [17]; 2.29 in [18]. Also, the PBM binding z-score in [19] was determined as 0.112; in [20], 2.13.

Regarding TAGCCTAGGTCATACGGGCCAGTATAGTGTCGGC, the PBM binding z-score in [1] was 4.14; in assay [2] it was 3.21; in [3], 0.859; in assay [4], 1.8; in assay [5], -0.00996; in assay [6] it was 3.5. In addition, the PBM binding z-score was 2.18 in [7]; 2.57 in assay [8]; 0.318 in assay [9]; 1.54 in assay [10]; 1.67 in [11]; 2.89 in assay [12]. The PBM binding z-score is -0.195 in assay [13]; -0.639 in assay [14]; 0.811 in assay [15]; 1.66 in assay [16]; -0.13 in [17]; 2.4 in assay [18]. The PBM binding z-score is 0.0154 in [19] and 3.56 in [20].
